Test [1] deals with Lysosomal acid glucosylceramidase (Homo sapiens) (UniProt P04062). Kind of test: Glucocerebrosidase-p2 (AID 348; in the data active = potency below about 10 µM; note: potency is the fitted concentration of half-maximal effect). The note with it: purified GBA, blue fluorogenic substrate, 40 min. The essentials: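 Normal human glucocerebrosidase (0.2 nM) with blue fluorogenic substrate (80 uM final) in citrate/phosphate pH 5.9 with 10mM sodium taurocholate, 0.01% tween-20; 40 min RT, NaOH/glycine stop; fluorescence Ex 365/Em 440; AC50 from a titration from 0.6 nM upwards.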
Chain of Lysosomal acid glucosylceramidase (Homo sapiens) (P04062 whole entry, looked up): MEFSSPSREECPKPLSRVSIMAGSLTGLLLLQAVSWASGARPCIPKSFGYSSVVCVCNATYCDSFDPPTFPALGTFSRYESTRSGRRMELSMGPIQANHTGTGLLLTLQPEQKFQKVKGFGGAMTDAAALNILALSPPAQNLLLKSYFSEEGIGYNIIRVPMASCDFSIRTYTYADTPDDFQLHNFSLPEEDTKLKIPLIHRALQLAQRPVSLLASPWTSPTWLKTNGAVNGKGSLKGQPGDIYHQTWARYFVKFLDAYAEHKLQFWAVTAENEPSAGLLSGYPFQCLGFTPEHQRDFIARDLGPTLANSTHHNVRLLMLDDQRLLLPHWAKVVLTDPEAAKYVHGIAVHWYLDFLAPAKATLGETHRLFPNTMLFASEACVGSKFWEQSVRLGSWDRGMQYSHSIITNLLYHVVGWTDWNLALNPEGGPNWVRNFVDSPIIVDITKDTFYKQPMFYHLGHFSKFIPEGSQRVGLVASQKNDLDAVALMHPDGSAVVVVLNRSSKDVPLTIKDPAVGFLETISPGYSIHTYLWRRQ

Test [2] is described as follows: AP1 Signaling Pathway (AID 357).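 Note: ME-180 reporter cells stimulated with EGF at its EC50 level; % is set by controls: 0 for no effect and ±100 for the full control effect.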 Conditions: ME-180 AP-1-bla reporter, EGF-induced, beta-lactamase ratio, 5 h; at 7.69 µM (top of the series) unless noted. The essentials:
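Read-out was the 460nm/530nm emission ratio (excitation 405nm) after CCF4 loading for 2.5 hours at room temperature. Cells carried an AP-1-driven beta-lactamase reporter, were stimulated with EC50 EGF plus compound for 5 hours, and AC50 values came from titrations.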

Test [3] can be described thus: NFAT Signaling Pathway (AID 444).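 Note: carbachol stimulus at about its EC50 of 1 µM final; % is set by controls: 0 for no effect and ±100 for the full control effect.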 The note with it: Jurkat NFAT-bla M1, carbachol, beta-lactamase ratio, 5 h; at 7.69 µM (top of the series) unless noted. An outline of the steps: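 Jurkat cells with NFAT-driven β-lactamase reporter and co-expressed M1 receptor, stimulated with carbachol (final 1 uM, ~EC50), compound titration, 5 h at 37 °C. CCF4 loaded 1 h at RT; 460/530 nm ratio gave %activity and AC50.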

The nature of test [4]: Stat Signaling Pathway (AID 446).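 Note: ME-180 cervical cancer cells given 40 pM IL-6 alongside compound; SIE-controlled beta-lactamase reporter measured as 460/530 nm FRET emission ratio; % is set by controls: 0 for no effect and ±100 for the full control effect.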 The note with it: ME-180 SIE beta-lactamase reporter, IL-6 stimulated, 5 h; at 7.69 µM (top of the series) unless noted. The essentials:
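Normalization used AC90 stimulation (300 pM IL-6) and AC90 inhibition (125 nM pan-JAK inhibitor at 40 pM IL-6). The underlying signal is SIE-driven beta-lactamase in ME-180 cells after 5 h IL-6 exposure with compound.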

Test [5] has as its target Glucocorticoid receptor (Homo sapiens) (UniProt P04150). Kind of test: GR-GFP Redistribution (AID 450;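 active = compounds whose dose series gives a full or clear partial fitted curve of increased nuclear translocation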; note: potency is the fitted concentration of half-maximal effect). Conditions: U2OS GR-GFP nuclear translocation, laser cytometry, 2 h.
The target is the same in test [6]. Kind of test: GR-EFC Redistribution (AID 451; calls by dose curve; note: potency is the fitted concentration of half-maximal effect). Conditions: CHO-K1 GR-EFC translocation, beta-gal luminescence, 2 h. An outline of the steps:
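CHO-K1 cells expressing nuclear EA and GR-ED fragments of b-gal; compounds titrated up to 46 uM final, 2 h at 37 C. GR nuclear translocation read as complemented b-gal luminescence after 1 h RT detection.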

Test [7] deals with Mitogen-activated protein kinase 10 (Mus musculus) (UniProt Q61831). Kind of test: JNK3 AlphaScreen Assay (AID 530).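 Note: kinase came from lysate of stimulated human HepG2 cells; signal reports phosphorylation of biotinylated GST-cJun 1-79 at Ser73 with 10 µM ATP; % is set by controls: 0 for no effect and ±100 for the full control effect.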 The note with it: JNK3 lysate, c-Jun phosphorylation; series mostly up to 11.4 µM. The essentials:
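HepG2 lysate (IL-1b/TNFa pre-activated) + biotin-GST-cJun 1-79 + anti-pSer73 cJun; cpd titration, 15 min RT; ATP 10 uM start; Tris pH 7.6, MgCl2, DTT, vanadate; beads in EDTA buffer; AlphaScreen.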
In general terms: In Alpha technology, singlet oxygen from a donor bead excites a nearby acceptor bead.

Test [8] deals with 3',5'-cyclic-AMP phosphodiesterase 4B (Homo sapiens) (UniProt Q07343). Kind of test: qHTS Assay for Inhibitors of PDE-IV (AID 607; active = well fitted activation curve with a large enough effect in the main read-out, with a control signal flat, not every such curve was filed as active; note: % of control where 0% means no effect). Conditions: HEK293 ACTOne CNG channel cells, membrane potential fluorescence; series mostly up to 22.9 µM. The essentials:
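HEK293 ACTOne cells with CNG channel (1000/well), endogenous PDE4; membrane potential dye, compounds up to 22.9 uM final. Fluorescence Ex 535/Em 590; RO 20-1724 (100 uM final) as reference.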

In test [9] the target is Cytochrome P450 3A4 (Homo sapiens) (UniProt P08684). Kind of test: qHTS Assay for Inhibitors and Substrates of Cytochrome P450 3A4 (AID 884; active = well fitted curve in the direction sought with a large enough effect; an effect the other way counts as inactive or inconclusive; note: potency is the fitted concentration of half-maximal effect; nearly all actives have a fitted effect of over 50% in size). The note with it: recombinant CYP3A4, Luciferin-PPXE luminescence; series mostly up to 57.1 µM. An outline of the steps: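 Luminescent readout of luciferin produced by CYP3A4 (20 nM) dealkylation of Luciferin-PPXE, 25 uM (its KM). NADPH-driven reaction ran 60 min at RT after 10 min compound preincubation; data scaled to 57 uM ketoconazole as 100% inhibition.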
Chain of Cytochrome P450 3A4 (Homo sapiens) (P08684 whole entry, looked up): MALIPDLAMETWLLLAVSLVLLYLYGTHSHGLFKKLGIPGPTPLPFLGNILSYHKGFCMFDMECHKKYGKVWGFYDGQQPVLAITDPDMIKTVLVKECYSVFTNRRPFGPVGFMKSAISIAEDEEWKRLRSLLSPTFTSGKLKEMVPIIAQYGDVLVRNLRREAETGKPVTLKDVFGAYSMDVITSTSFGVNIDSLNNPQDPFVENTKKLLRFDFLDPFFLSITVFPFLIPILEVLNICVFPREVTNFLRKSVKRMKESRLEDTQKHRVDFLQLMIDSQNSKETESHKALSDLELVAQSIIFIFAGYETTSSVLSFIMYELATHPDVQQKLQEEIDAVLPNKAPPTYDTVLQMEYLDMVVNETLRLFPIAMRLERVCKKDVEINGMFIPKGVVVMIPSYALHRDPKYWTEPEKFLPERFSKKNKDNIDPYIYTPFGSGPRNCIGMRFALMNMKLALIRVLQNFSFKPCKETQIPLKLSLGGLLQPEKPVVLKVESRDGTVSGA

For test [10] the target is unchanged. The test can be described thus: qHTS Assay for Activators of Cytochrome P450 3A4 (AID 885; active = well fitted curve in the direction sought with a large enough effect; an effect the other way counts as inactive or inconclusive; note: nearly all actives have a fitted effect of over 65% in size). Conditions: recombinant CYP3A4, Luciferin-PPXE luminescence, 60 min; series mostly up to 11.4 µM. An outline of the steps: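 Human CYP3A4 dealkylates Luciferin-PPXE to luciferin, which luciferase detection converts to light. Substrate was at its KM (25uM), buffer 200mM KPO4, reaction 60 min at RT.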
On the technique in general: Quantitative high-throughput screening tests each substance at several concentrations.

In test [11] the target is Cytochrome P450 2C19 (Homo sapiens) (UniProt P33261). Kind of test: qHTS Assay for Inhibitors and Substrates of Cytochrome P450 2C19 (AID 899; active = well fitted curve in the direction sought with a large enough effect; an effect the other way counts as inactive or inconclusive; note: nearly all actives have a fitted effect of over 60% in size; note: potency is the fitted concentration of half-maximal effect). The note with it: recombinant CYP2C19, luciferin-H EGE luminescence; series mostly up to 11.4 µM. The essentials:
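Luminescent read-out of luciferin formed from Luciferin-H EGE (10uM, equal to KM). Enzyme 5nM in 50mM KPO4; compound added, 10 min at 37C, then NADPH regenerating system for 60 min at 37C. Full inhibition defined by 57uM ketoconazole.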

The nature of test [12]: qHTS Assay for Identification of Small Molecule Agonists for Hypoxia Response Element Signaling Pathway (AID 914; active = well fitted activation curve with a large enough effect in the signal ratio, with a control signal flat, not every such curve was filed as active; the % refers to the signal ratio; note: % of control where 0% means no effect). The note with it: ME-180 (cervical carcinoma) HRE-bla reporter, beta-lactamase ratio, CoCl2, 17 h; activation: stronger effect = higher value. The essentials: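 Read-out: CCF4 FRET ratio of 460nm to 530nm emission (excitation 405nm) after 2.5 hours at room temperature, taken from HRE-bla ME-180 cells that had been exposed to compound and EC50 CoCl2 for 17 hours.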

Test [13] concerns the target Cytochrome P450 2D6 (Homo sapiens) (UniProt P10635). Kind of test: qHTS Assay for Inhibitors and Substrates of Cytochrome P450 2D6 (AID 891; active = well fitted curve in the direction sought with a large enough effect; an effect the other way counts as inactive or inconclusive; note: nearly all actives have a fitted effect of over 60% in size; note: potency is the fitted concentration of half-maximal effect). The note with it: recombinant CYP2D6, luciferin-ME EGE luminescence; series mostly up to 11.4 µM. An outline of the steps: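 Luminescent read-out of luciferin formed by 5 nM human CYP2D6 demethylating 30 uM Luciferin-ME EGE (Km level) over 60 min at room temperature after NADPH regeneration addition. Data normalized to full inhibition by 1.43 uM quinidine.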

Unmarked numbers belong to inactive results. Inconclusive results are not listed. Calls of active or inactive are those of the source. Unless noted, calls come from the whole dose curve; as a rule, active = well fitted curve in either direction with a large enough effect (not every such curve was filed as active); inconclusive = small, poorly fitted or top-dose-only effect, or another doubt; inactive = flat fitted curve, though single readings scatter.

Chain of 3',5'-cyclic-AMP phosphodiesterase 4B (Homo sapiens) (Q07343 whole entry, looked up): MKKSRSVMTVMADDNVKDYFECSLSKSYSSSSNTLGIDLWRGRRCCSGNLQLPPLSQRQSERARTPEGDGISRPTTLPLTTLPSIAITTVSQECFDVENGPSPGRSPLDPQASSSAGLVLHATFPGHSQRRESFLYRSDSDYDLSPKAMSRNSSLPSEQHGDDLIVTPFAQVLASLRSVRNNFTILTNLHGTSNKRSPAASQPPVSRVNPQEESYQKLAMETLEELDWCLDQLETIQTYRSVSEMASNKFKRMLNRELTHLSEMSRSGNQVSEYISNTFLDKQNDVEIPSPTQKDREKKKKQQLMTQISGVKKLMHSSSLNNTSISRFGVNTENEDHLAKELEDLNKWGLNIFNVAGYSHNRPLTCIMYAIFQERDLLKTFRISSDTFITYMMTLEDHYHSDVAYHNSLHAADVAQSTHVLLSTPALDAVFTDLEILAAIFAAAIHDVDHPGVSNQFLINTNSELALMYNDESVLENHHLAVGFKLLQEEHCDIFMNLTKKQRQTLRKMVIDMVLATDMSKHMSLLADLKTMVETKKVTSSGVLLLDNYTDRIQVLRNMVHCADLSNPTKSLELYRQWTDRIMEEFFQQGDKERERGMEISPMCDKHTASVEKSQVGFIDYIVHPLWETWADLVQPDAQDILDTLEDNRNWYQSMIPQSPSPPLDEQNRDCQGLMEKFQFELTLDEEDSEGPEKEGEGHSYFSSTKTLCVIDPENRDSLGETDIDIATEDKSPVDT
Chain of Cytochrome P450 2C19 (Homo sapiens) (P33261 whole entry, looked up): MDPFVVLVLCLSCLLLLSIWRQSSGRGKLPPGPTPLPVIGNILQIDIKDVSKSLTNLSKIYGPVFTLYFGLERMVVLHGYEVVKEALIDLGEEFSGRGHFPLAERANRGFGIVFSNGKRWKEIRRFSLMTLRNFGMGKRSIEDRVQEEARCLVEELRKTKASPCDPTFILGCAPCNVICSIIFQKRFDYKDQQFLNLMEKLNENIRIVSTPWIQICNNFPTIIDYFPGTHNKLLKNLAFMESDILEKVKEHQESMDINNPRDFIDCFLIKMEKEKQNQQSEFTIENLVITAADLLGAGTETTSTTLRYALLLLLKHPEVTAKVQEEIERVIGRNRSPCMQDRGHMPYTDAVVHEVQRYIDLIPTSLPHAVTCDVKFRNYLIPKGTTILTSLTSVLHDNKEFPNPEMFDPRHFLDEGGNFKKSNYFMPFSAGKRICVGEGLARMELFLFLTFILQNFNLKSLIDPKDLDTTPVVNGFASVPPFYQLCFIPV
Chain of Glucocorticoid receptor (Homo sapiens) (P04150 whole entry, looked up): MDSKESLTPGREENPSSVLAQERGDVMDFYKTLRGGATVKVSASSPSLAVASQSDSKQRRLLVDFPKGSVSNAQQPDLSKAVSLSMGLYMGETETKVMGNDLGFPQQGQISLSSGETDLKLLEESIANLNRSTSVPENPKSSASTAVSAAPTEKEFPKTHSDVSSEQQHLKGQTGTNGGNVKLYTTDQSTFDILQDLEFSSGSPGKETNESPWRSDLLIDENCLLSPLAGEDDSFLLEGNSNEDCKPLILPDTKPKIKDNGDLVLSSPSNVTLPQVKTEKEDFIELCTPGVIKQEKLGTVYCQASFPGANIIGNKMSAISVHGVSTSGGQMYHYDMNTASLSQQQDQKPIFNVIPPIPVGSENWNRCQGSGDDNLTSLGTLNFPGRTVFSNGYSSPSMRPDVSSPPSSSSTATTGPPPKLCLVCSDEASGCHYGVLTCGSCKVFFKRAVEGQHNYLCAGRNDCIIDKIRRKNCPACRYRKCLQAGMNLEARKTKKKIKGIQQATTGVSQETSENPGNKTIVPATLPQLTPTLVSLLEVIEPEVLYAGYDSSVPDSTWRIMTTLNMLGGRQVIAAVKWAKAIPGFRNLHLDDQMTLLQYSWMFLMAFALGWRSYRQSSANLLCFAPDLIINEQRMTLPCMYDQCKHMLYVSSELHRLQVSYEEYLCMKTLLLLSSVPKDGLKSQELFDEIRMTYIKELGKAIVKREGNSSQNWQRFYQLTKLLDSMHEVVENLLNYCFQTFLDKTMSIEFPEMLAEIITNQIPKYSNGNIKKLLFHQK
Chain of Cytochrome P450 2D6 (Homo sapiens) (P10635 whole entry, looked up): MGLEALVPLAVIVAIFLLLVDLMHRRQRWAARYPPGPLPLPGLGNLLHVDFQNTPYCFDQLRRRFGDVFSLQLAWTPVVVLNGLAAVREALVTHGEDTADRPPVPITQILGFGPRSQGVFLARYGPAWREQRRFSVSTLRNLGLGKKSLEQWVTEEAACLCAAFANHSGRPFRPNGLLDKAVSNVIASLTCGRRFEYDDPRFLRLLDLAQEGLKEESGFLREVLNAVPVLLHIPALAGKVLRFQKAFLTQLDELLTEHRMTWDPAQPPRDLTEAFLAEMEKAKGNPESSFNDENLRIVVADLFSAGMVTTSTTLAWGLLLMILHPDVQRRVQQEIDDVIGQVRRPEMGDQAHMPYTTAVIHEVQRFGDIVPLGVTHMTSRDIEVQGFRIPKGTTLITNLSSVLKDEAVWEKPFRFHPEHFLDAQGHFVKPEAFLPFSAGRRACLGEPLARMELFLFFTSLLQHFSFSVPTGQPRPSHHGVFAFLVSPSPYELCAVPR

As to `NNC(=O)CCSc1ccccc1`, the Potency in test [1] is greater than 11.4 µM; in test [5] it was greater than 46 µM; in test [6] it was greater than 9.22 µM; in test [9], 3.98 µM (active); in [11], 3.98 µM (active). Moreover, the figures for the activity change, negative = inhibition in test [2] and in test [3] were 7.31% and 10.9%, respectively. Also, the activity, negative = inhibition in test [4] is -4.96%. In addition, the Potency entry in [7], in [8] and in test [10] was “inactive” throughout.

Consider `CC(=O)/C(=C\c1ccccc1F)C(=O)c1ccccc1`, for which the Potency in [1] is greater than 11.4 µM; in [5], greater than 46 µM; in [6], greater than 9.22 µM; in [11], 2 µM (active). Also, the activity change, negative = inhibition in test [2] is -4.86%; in test [3] it was 2.06%. Besides, the activity, negative = inhibition in test [4] is -1.38%. Also, the Potency entry in test [7], in test [8] and in [10] was “inactive” each time.

With `Cc1[nH]c(N)nc(=S)c1CCCNc1ccccc1`, the Potency in test [1] is greater than 11.4 µM; in test [5], greater than 46 µM; in test [6] it was greater than 9.22 µM; in test [11], 2 µM (active). The activity change, negative = inhibition in [2] was -2.18%; in test [3], 3.26%. For the same molecule, the activity, negative = inhibition in [4] was 3.47%. Moreover, the Potency result in test [7], in test [8] and in [10] was “inactive” each time.

`O=C(O)CCCc1ccc2ccccc2c1`: the Potency was greater than 11.4 µM in test [1], greater than 46 µM in test [5] and greater than 9.22 µM in [6]. Also, the activity change, negative = inhibition in test [2] is -3.28%; in test [3], -9.96%. Moreover, the activity, negative = inhibition in [4] was 3.96%. Besides, the Potency entry in test [7] and in test [8] was “inactive” each time. For the same molecule, the activation in [12] is -6.23%.

On to `CC(C)CNc1nc2ncnc(N)c2[nH]1`, for which the Potency in test [1] was greater than 11.4 µM; in test [5], greater than 46 µM; in [6], greater than 9.22 µM. For the same molecule, the activity change, negative = inhibition in test [2] is 5.51%; in [3] it was 1.95%. In addition, the activity, negative = inhibition in test [4] was -10.8%. Besides, the Potency entry in test [7] and in test [8] was “inactive” throughout. Further, the activation in test [12] is 10.3%.

For the molecule `O=c1[nH]c(SCc2cccc([N+](=O)[O-])c2)nc2nc[nH]c12`, the Potency in test [1] was greater than 11.4 µM; in test [5], greater than 46 µM; in test [6] it was greater than 9.22 µM. Also, the activity change, negative = inhibition in [2] is -0.65%; in [3], -8.58%. Also, the activity, negative = inhibition in test [4] is 8.09%. Besides, the Potency entry in [7], in test [8], in test [10] and in test [11] was “inactive” throughout.

`CC1(C)N=C(N)N=C(N)N1c1cccc(OCc2cccc(N)c2)c1`: the Potency in test [1] is greater than 11.4 µM; in [5] it was greater than 46 µM; in [6] it was greater than 9.22 µM; in test [13] it was 2.51 µM (active). The activity change, negative = inhibition in test [2] is 11.8%; in test [3] it was -27.5%. Further, the activity, negative = inhibition in [4] was -3.01%. Further, the Potency result in [7] and in test [8] was “inactive” each time.

For `c1ccc(-c2cc(-c3cc(-c4ccccn4)[nH]n3)n[nH]2)nc1`, the Potency was greater than 11.4 µM in test [1], greater than 46 µM in test [5] and greater than 9.22 µM in test [6]. Also, the activity change, negative = inhibition in test [2] was 4.94%; in test [3], 1.51%. The activity, negative = inhibition in [4] is -2.75%. For the same molecule, the Potency entry in test [7] and in test [8] was “inactive” in each case. Further, the activation in [12] is 3.17%.

Regarding `CC(=O)n1c(COS(C)(=O)=O)nc2ccccc21`, the values for the Potency in test [1], in test [5] and in test [6] were greater than 11.4 µM, greater than 46 µM and greater than 9.22 µM, respectively. Moreover, the activity change, negative = inhibition in [2] is -2.19%; in test [3], 8.51%. The activity, negative = inhibition in [4] was -1.19%. Besides, the Potency entry in test [7], in [8] and in test [10] was “inactive” each time.

Take `CN(Cc1cc(Br)cc(Br)c1O)Cc1c(O)ccc2ccccc12`: the Potency was greater than 11.4 µM in [1]; greater than 46 µM in test [5]; greater than 9.22 µM in test [6]; 1.58 µM (active) in [13]; 0.501 µM (active) in [11]. For the same molecule, the activity change, negative = inhibition was 3.01% in test [2] and -25.5% in test [3]. Moreover, the activity, negative = inhibition in test [4] was -8.41%. The Potency entry in [7], in test [8] and in test [10] was “inactive” each time.

For `NC(=O)CS(=O)C[C@H](N)C(=O)O` (some centres not stated), the Potency in test [1] was greater than 11.4 µM; in [5], greater than 46 µM; in test [6], greater than 9.22 µM. In addition, the activity change, negative = inhibition in test [2] was 23.6%; in test [3], 11%. Further, the activity, negative = inhibition in [4] is 5.38%. The Potency result in test [7] and in test [8] was “inactive” in each case. In addition, the activation in test [12] was 18.8%.

In the case of `COc1ccc(N(CC(=O)O)N=O)cc1`, the Potency is greater than 11.4 µM in test [1], greater than 46 µM in test [5] and greater than 9.22 µM in test [6]. In addition, the activity change, negative = inhibition in test [2] was 1.5%; in [3], 11.2%. Moreover, the activity, negative = inhibition in [4] was 2.83%. The Potency result in test [7], in test [8] and in test [11] was “inactive” each time.

Regarding `CC(C)[C@@H]1O[C@H](/C=C\c2ccccc2)OCC1(C)C`, the Potency in [1] is greater than 11.4 µM; in test [5], greater than 46 µM; in [6], greater than 9.22 µM. Further, the figures for the activity change, negative = inhibition in test [2] and in test [3] were -2.98% and 26.7%, respectively. For the same molecule, the activity, negative = inhibition in [4] was 8.84%. Besides, the Potency entry in test [7], in [8] and in [10] was “inactive” each time.

For `CN1CCN(CN2C(=O)C3C4C=CC(C3C2=O)C2C3C(=O)N(CN5CCN(C)CC5)C(=O)C3C42)CC1` (configuration not stated), the Potency in test [1] is greater than 11.4 µM; in test [5] it was greater than 46 µM; in [6] it was greater than 9.22 µM. The activity change, negative = inhibition is 4.11% in test [2] and 4.36% in test [3]. In addition, the activity, negative = inhibition in [4] was 11%. The Potency entry in [7], in test [8] and in test [13] was “inactive” each time.

As to `O=C(O)c1ccccc1-c1ccccc1C(=O)Nc1ccc2c(c1)[nH]c(=O)c1ccccc12`, the results for the Potency in test [1], in test [5] and in [6] were greater than 11.4 µM, greater than 46 µM and greater than 9.22 µM, respectively. In addition, the activity change, negative = inhibition was -4.06% in test [2] and 1.08% in test [3]. In addition, the activity, negative = inhibition in test [4] is -25.4%. The Potency result in [7], in [8] and in test [10] was “inactive” each time.

The values above are taken from PubChem BioAssay (NCATS).
